ST2 inh = inhibitors of human ST2 (IL1RL1) binding to IL-33, primary screen, biochemical, AlphaLISA; actives 2.3% (n = 78,000); inhibition, % for hits at 17 µM; AID 1259354, 2018; AlphaLISA ST2-Fc/biotin-IL-33 interaction, 1 h; in the data active = inhibition above about 30%
Target sequence (Q01638 whole entry, looked up): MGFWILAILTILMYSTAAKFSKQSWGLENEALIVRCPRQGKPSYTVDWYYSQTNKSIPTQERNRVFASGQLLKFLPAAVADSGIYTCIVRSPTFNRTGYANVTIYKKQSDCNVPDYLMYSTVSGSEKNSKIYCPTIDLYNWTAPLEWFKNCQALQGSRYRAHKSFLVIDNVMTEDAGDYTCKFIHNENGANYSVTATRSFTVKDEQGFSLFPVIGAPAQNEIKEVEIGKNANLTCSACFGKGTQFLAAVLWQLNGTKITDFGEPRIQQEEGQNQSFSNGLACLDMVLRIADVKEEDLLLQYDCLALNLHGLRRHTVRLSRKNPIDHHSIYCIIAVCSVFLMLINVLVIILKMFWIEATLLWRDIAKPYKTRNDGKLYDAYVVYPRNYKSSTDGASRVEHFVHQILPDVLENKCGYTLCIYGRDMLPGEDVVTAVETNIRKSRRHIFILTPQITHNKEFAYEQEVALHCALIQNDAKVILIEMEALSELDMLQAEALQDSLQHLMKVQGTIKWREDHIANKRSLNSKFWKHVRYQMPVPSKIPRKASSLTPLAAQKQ
Starred values were filed as active, the others as inactive; i = inactive. Shown is part of a subset that was picked to be rich in hits.

SMILES	ST2 inh
COc1ccc(-n2c(=O)[nH]cc(C(=O)Nc3ccc(F)cc3F)c2=O)cc1	i
COc1ccc(CCNC(=O)c2sc3nc(-c4ccc(OC)cc4)ccc3c2N)cc1	i
O=C(Nc1ccccc1[N+](=O)[O-])C1C2CCCCC21 (stereo not drawn)	39.0%*
COc1cc(/C=C2\C(=O)Nc3ccc(Br)cc32)cc([N+](=O)[O-])c1O	31.0%*
O=c1/c(=C/c2ccc(OCc3ccccc3)cc2)sc2ncnn12	i
COc1ccc2nc(Cn3cnc4ccc(F)cc4c3=O)[nH]c2c1	i
Cc1cc(C)c(NC(=O)c2ccc(Br)cc2)c(C)c1	i
COc1ccc(OC(C)C(=O)Nc2ccc(I)cc2C)cc1 (stereo not drawn)	i
COc1ccc(C2C3C(=O)NC(=O)C3ON2c2ccc(Cl)cc2)cc1 (stereo not drawn)	31.0%*
COc1ccc(/C=C2/C(=O)N(c3ccc(Cl)c(Cl)c3)N=C2C)cc1[N+](=O)[O-]	i
CCC1Oc2ccccc2N(CC(=O)NC2CCCCCC2)C1=O (stereo not drawn)	i
O=C(c1ccc2nc3ccccc3c(=O)n2c1)N1CCN(Cc2ccc3c(c2)OCO3)CC1	i
O=C(O)CCCC[C@H]1SC[C@H]2NC(=O)N[C@H]21	96.0%*
Cc1ccccc1C(=O)N1CCC(c2nn3c(C(C)C)nnc3s2)CC1	i
COc1ccccc1-n1cc(C(=O)N(C)Cc2nncn2C(C)C)cn1	i
O=[N+]([O-])c1ccc(N2CCN(Cc3ccccc3)CC2)c(S(=O)(=O)N2CCOCC2)c1	i
CCCCNC(=O)c1ccc(CS(=O)(=O)c2c(Cl)cccc2Cl)o1	i
COCCOC(=O)C1=C(C)N=C2SCCC(=O)N2C1c1cccc(Oc2ccccc2)c1 (stereo not drawn)	i
CCCSc1nc(N)c2c3c(sc2n1)CCCC3	i
COc1cc(Br)c(/C=C2/C(=O)N(c3ccc(Cl)c(Cl)c3)N=C2C)cc1OC	i
O=C1C2ON(c3ccccc3)C(c3ccccc3)C2C(=O)N1Cc1ccccc1 (stereo not drawn)	i
CCC(C)NC(=O)c1ccc(NC(=O)Cn2c(=O)oc3ccccc32)cc1 (stereo not drawn)	i
Clc1ccc(CN2CCc3ccccc3C2)cc1Cl	i
Fc1ccc(CN2CC[C@H](c3nnc(-c4ccccc4)o3)C2)cc1F	i
COc1ccc(OC)c(/C=C2\C(=O)Nc3ccc(Br)cc32)c1	35.0%*
SMILES	ST2 inh
Cc1nc(NCc2ccccc2Cl)c2c3c(sc2n1)CCCC3	i
COCCn1c(=O)[nH]c2cc(C(=O)NC3CC3)ccc2c1=O	i
OCCn1c(-c2ccc(I)cc2)csc1=Nc1ccccc1	42.0%*
O=c1oc(-c2ccccc2)nc2sc3c(c12)CCCCC3	36.0%*
COc1ccc(C2CC(=O)C3=C(C2)Nc2ccccc2NC3c2ccc(C)cc2)cc1OC (stereo not drawn)	i
CCCCOC(=O)C1=C(C)Nc2nnnn2C1c1ccccc1F (stereo not drawn)	i
O=C(O)CSc1nnnn1-c1ccccc1	i
Cc1cc(C)n(CCCNC(=O)c2nc3ccccc3[nH]c2=O)n1	i
CCOc1cccc(S(=O)(=O)N=C2C=C(C(C)(C)C)C(=O)C(C(C)(C)C)=C2)c1	i
CN(CC(O)Cn1c2ccccc2c2ccccc21)S(=O)(=O)c1ccc(Br)cc1 (stereo not drawn)	i
COCC(=O)N1CCN(C(=O)NC(C)C)C[C@@H]1C(=O)N[C@@H](CC1CCCCC1)C(N)=O	i
COc1ccc(-n2nc3cc(C)c(NC(=O)c4ccc(Cl)c([N+](=O)[O-])c4)cc3n2)cc1	i
CCN(CC)CCNC(=O)CN1C(=O)/C(=C\c2ccc(Cl)cc2)Sc2ccccc21	33.0%*
CCOC(=O)C(C)(C)Sc1nc2c(c(=O)n1-c1ccc(Cl)cc1)SCC2	i
COc1ccc(-c2cc(-c3ccccc3)nc(=O)[nH]2)cc1	i
Cc1ncc(C[n+]2cccc3ccccc32)c(N)n1	i
CC(C)c1[nH]nc2c1C(c1cccc(Cl)c1Cl)C(C#N)=C(N)O2 (stereo not drawn)	i
O=C(O)C[C@@H]1CCN(C(=O)c2ccco2)C[C@@H]1CCN1CCN(c2ccccc2)CC1	i
O=c1[nH]c(-c2ccccc2)nc2c1C1(CCCCC1)Cc1ccccc1-2	i
O=C(CN1CCN(Cc2ccc(Cl)cc2)S1(=O)=O)Nc1ccc(F)cc1F	i
C(=C\c1ccccc1)/Sc1ccc2ccccc2n1	34.0%*
COc1ccccc1OCC(=O)Nc1sc2c(c1C(N)=O)CCCC2	i
COc1ccc(N=c2scc(-c3ccc4c(c3)OCCO4)n2CCO)cc1	32.0%*
COc1cc(/C=C2/SC(=O)NC2=O)c([N+](=O)[O-])cc1OC	i
O=C(NCCN1CCCC1)c1cc(-c2cccnc2)nc2ccccc12	i
SMILES	ST2 inh
O=C(NCCSc1c[nH]c2ccccc12)c1cccc(Cl)c1	i
O=[N+]([O-])c1ccccc1S(=O)(=O)Nc1ccc(Cl)c(Cl)c1	i
O=C(O)c1cccc2c1NC(c1ccc(F)cc1)C1CC=CC21 (stereo not drawn)	50.0%*
CCc1cccc(NC2CC(=O)N(c3cccc(Cl)c3)C2=O)c1 (stereo not drawn)	i
CCCNc1ncc(CN2CCOC(Cc3cccc(F)c3)C2)cn1 (stereo not drawn)	i
Cn1cc(CC(=O)NCC2(c3ccccc3)CCCC2)c2ccccc21	i
COc1ccccc1-c1nnc(Nc2nc3c(F)cccc3s2)o1	i
O=C1CC(NCc2cccc3cccnc23)CN1CCc1ccccc1 (stereo not drawn)	i
O=[N+]([O-])c1ccc(CN2C[C@H](O)C[C@H]2c2nc(-c3ccc(C(F)(F)F)cc3)no2)cc1	i
Cc1ccc(C)c(C2=C/C(=C3/c4ccccc4-c4ncccc43)C(=O)O2)c1	43.0%*
CSc1ccc(-c2nc(CSCC(=O)NCC3CCCO3)c(C)o2)cc1 (stereo not drawn)	i
O=C(NCCc1ccccc1)c1ccc(Cl)c(Cl)c1	i
COc1ccc2nc(N3CCOCC3)sc2c1	i
CN(Cc1cc(-c2ccccc2)no1)C(=O)c1cn(Cc2ccccc2F)nn1	i
COc1cccc2c1OC1(C)CC2NC(=O)N1c1cccc(Cl)c1 (stereo not drawn)	i
Cc1ccccc1-c1ccc(CN2CCC(N)(C(=O)O)C2)cc1 (stereo not drawn)	i
NCCCCC(=O)O	i
CSc1ccc(-c2nccn2CCCn2ccnc2)cc1	i
Cc1cccc(/C=C2\CS/C(=C\c3cccc(C)c3)C2=O)c1	55.0%*
Cc1ccc(C)n1-c1cccc(C(=O)O)c1	96.0%*
Fc1cnc(N2CCN(Cc3ccc(-c4ccn[nH]4)o3)CC2)nc1	i
CCC(C)NC(=O)CNC(=O)c1cn(-c2ccccc2OC)c(=O)c2ccccc12 (stereo not drawn)	i
O=[N+]([O-])c1cc2c(cc1CN1CCN(c3ccc(F)cc3)CC1)OCO2	36.0%*
Cc1cccn2c(=O)c3cc(C(=O)NCc4ccccc4)c(=N)n(C(C)C)c3nc12	i
COc1ccc(C2C(C#N)=C(N)OC3=C2C(=O)CC(C)(C)C3)cc1COc1ccccc1C (stereo not drawn)	i
